Experimental data as given in PubChem BioAssay (NCI).
Compounds without any hit were thinned out: in the full panel of roughly 79,000, 15% have a hit. Active and inactive are the calls of the source. Cut-off read from the data, not from the text of the source: active = growth inhibition above about 70%; inactive = the rest.

Columns and labels:
[1] = NCI Yeast Anticancer Drug Screen. Data for the rad50 strain (AID 155);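 note: 0% = growth of vehicle-only cultures of the same strain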; details: S. cerevisiae rad50 strain growth inhibition; at 50.0 µM; active compounds read high
In short: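 Compounds were tested on a yeast strain with an engineered DNA damage repair alteration; the reported value is growth inhibition normalised to vehicle treatment.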

[2] = NCI Yeast Anticancer Drug Screen. Data for the mec2-1 strain (AID 157); details: S. cerevisiae mec2-1 strain, at 50.0 µM, active compounds read high
In short: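 Each compound was tested on mec2-1 yeast, a strain altered in DNA damage repair or cell cycle control. Growth inhibition is reported relative to vehicle.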

[3] = NCI Yeast Anticancer Drug Screen. Data for the sgs1 mgt1 strain (AID 161);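 note: 0% = growth of cultures given vehicle only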; details: S. cerevisiae sgs1 mgt1 strain, at 50.0 µM, active compounds read high
In short: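 Genetically altered yeast, compound exposure, growth inhibition relative to vehicle.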

[4] = NCI Yeast Anticancer Drug Screen. Data for the cln2 rad14 strain (AID 165);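 note: 0% = growth equal to vehicle treated cultures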; details: S. cerevisiae cln2 rad14 strain, at 50.0 µM, active compounds read high
In short: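 Test compounds were added to cln2 rad14 yeast cultures; inhibition of growth was then determined by comparison with vehicle treatment.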

[5] = NCI Yeast Anticancer Drug Screen. Data for the bub3 strain (AID 167); details: S. cerevisiae bub3 mutant strain, at 50.0 µM, active compounds read high
In short: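 Growth of a checkpoint-deficient yeast mutant is measured after compound exposure. Values represent inhibition relative to vehicle.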

[6] = NCI Yeast Anticancer Drug Screen. Data for the mlh1 rad18 strain (AID 175); details: S. cerevisiae mlh1 rad18 strain growth inhibition; at 50.0 µM; active compounds read high
In short: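 Inhibition values reflect reduced growth of mutant yeast versus vehicle-treated controls following compound exposure; the mutations affect DNA damage repair.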

Measured: growth inhibition

O=C(N/N=C/c1cccc(F)c1)c1ccncc1
inactive: [1] 8.4% | [2] 1% | [3] -2.05% | [4] -23.9% | [5] -0.35% | [6] 8.35%

O=C(OCc1ccccc1)C1CCCN1C(=O)C(CSC(c1ccccc1)(c1ccccc1)c1ccccc1)NC(c1ccccc1)(c1ccccc1)c1ccccc1 (stereo unspecified)
inactive: [1] -5.5% | [2] -1.35% | [3] -0.8% | [4] -11.3% | [5] -7.55% | [6] 24.6%

Fc1ccc2c(c1)CC(CBr)O2 (stereo unspecified)
inactive: [1] -14.2% | [2] -8.5% | [3] -4.5% | [4] -23.9% | [5] -1.95% | [6] 2.8%

O=C1OCC2C(=O)N3Cc4cc5ccccc5nc4C3CC12 (stereo unspecified)
inactive: [1] 11.9% | [2] 10.2% | [3] -2.5% | [4] 8.85% | [5] -15.8% | [6] 9.55%

C#CC1(O)c2ccccc2C(=O)c2ccccc21
inactive: [1] -1.05% | [2] -7.85% | [3] -7.65% | [4] -7.35% | [5] 6.7% | [6] -2.35%

O=C(O)C1CCCN1Cc1cc2ccccc2c2ccccc12 (stereo unspecified)
inactive: [1] 11.2% | [2] -11.1% | [3] -25.9% | [4] 8.6% | [5] -3.3% | [6] 26.5%

CN(C)CCNC(=O)c1cccc2nc3c(C(=O)NCCN(C)C)cccc3nc12
inactive: [1] -11.7% | [2] -20.4% | [3] -46.6% | [4] -33.7% | [5] -34.1% | [6] -40.5%

CCOc1ccc(NC(=O)/C=C/c2ccco2)cc1
inactive: [1] -12% | [2] -8.75% | [3] 13.9% | [4] 22% | [5] 5.3% | [6] 3%

C1C[OH+]CC[OH+]CCNCC[OH+]CC[OH+]CCN1.Cl.[Cl-].[Pt+4]
inactive: [1] 8.7% | [2] -9.3% | [3] 6.25% | [4] 10.4% | [5] -3.65% | [6] 7%

Cc1c([N+](=O)[O-])cc(C(C)(C)C)c(OC(=O)Nc2cccc(Cl)c2)c1[N+](=O)[O-]
active: [2] 74% | [3] 79.7% | [6] 72.3%
inactive: [1] 60.7% | [4] 23.1% | [5] 39.1%

O=c1[nH]/c(=C/c2ccc3c(c2)OCO3)c(=O)[nH]/c1=C/c1ccc2c(c1)OCO2
inactive: [1] -24.2% | [2] -20% | [3] -22.8% | [4] -13% | [5] -34.4% | [6] 20.2%

NS(=O)(=O)c1ccc(C(=O)O)s1
inactive: [1] -12.1% | [2] -11.2% | [3] -10.3% | [4] -11% | [5] 11.6% | [6] -18.1%

CCCc1nc2c([nH]1)c(=O)n(C)c(=O)n2C
inactive: [1] 22.6% | [2] -14.3% | [3] 3.5% | [4] 9.85% | [5] -21.1% | [6] 22.6%

S=c1nc(-c2cccnc2)[nH][nH]1
inactive: [1] 1.6% | [2] 0.5% | [3] 0.7% | [4] 0.8% | [5] 1.55% | [6] 3.85%

CN(C)C=Nc1ccc2[nH]c3ccccc3c2c1
inactive: [1] -25.4% | [2] -13.1% | [3] -16.2% | [4] 14.3% | [5] 22.9% | [6] 21.4%

O=C(NC/C(Cl)=C/Cl)Nc1cccc2c1CCCC2
inactive: [1] -5.5% | [2] -13.2% | [3] 19.8% | [4] -10.8% | [5] 22% | [6] 3.6%

CCCCn1c(=O)cc(C(=O)O)c2ccccc21
inactive: [1] 1.7% | [2] -12.7% | [3] -0.5% | [4] -9.25% | [5] -7.9% | [6] 0.05%

NNC(=S)N/N=C(\c1nc2ccc(Cl)cc2[nH]c1=O)C(O)c1cccc([N+](=O)[O-])c1 (stereo unspecified)
inactive: [1] 48.6% | [2] 27.6% | [3] 12% | [4] -17.1% | [5] 27.4% | [6] -8.4%

CCN(CC)CCCC(C)Nc1cc(C)c2nc(C)cc(C)c2c1C (stereo unspecified)
inactive: [1] -22.1% | [2] 9.45% | [3] 17% | [4] -13% | [5] 3.4% | [6] -18.6%

NC(=O)C(CNCc1ccccc1)NCc1ccccc1 (stereo unspecified)
inactive: [1] -1.5% | [2] 14.2% | [3] 3.1% | [4] -8.5% | [5] 3.6% | [6] -11.4%

N#Cc1ccc(CC(O)(c2ccccc2)c2ccccc2)cc1
inactive: [1] 4.6% | [2] -1.25% | [3] -1.3% | [4] -12.6% | [5] 3.25% | [6] -9.7%

c1ccc(-c2nc3ccccc3nc2-c2ccc(-c3nc4ccccc4nc3-c3ccccc3)cc2)cc1
inactive: [1] 8.2% | [2] -0.6% | [3] -9% | [4] 4.6% | [5] 1.85% | [6] -18.8%

Cc1cccc(NC(=O)NC(O)C(Cl)(Cl)Cl)c1 (stereo unspecified)
inactive: [1] 1.65% | [2] -3.35% | [3] -6.25% | [4] -43% | [5] -16.6% | [6] 0.95%

Cc1ccc(C)c(NC(=O)C(=O)C(C2C(C)CC(=O)C2CC(=O)O)[N+](=O)[O-])c1 (stereo unspecified)
inactive: [1] 7.05% | [2] 10.9% | [3] -8.05% | [4] 10.8% | [5] 6.6% | [6] 1.7%

CCOC(=O)C1(C(O)(C2CC2)C2(C(=O)OCC)CC2)CC1
inactive: [1] -9.1% | [2] -11.6% | [3] -12.3% | [4] -29.9% | [5] 13.1% | [6] 5.45%

O=S(=O)(O)c1ccccc1
inactive: [1] -16.6% | [2] -8.5% | [3] -6.05% | [4] -2.25% | [5] 0.15% | [6] 1.25%

CCCCc1c(O)c2c(=O)n(C)c(=O)n3c4ccccc4n(c1=O)c23
inactive: [1] -1.55% | [2] -9.7% | [3] -1% | [4] -22.1% | [5] -0.3% | [6] 10.8%

O=C1CCCC2C(O)CCC[C@H]12 (stereo partly specified)
inactive: [1] -9% | [2] -2.9% | [3] -21.8% | [4] 1% | [5] -7.7% | [6] -1.9%

NC(=O)C1=NNc2ccccc2C(=O)N1c1ccccc1
inactive: [1] 8.3% | [2] -10.2% | [3] -20.1% | [4] 9.9% | [5] 6.9% | [6] 2.55%

FC(F)(F)C1(C(F)(F)F)OS2(OC(C(F)(F)F)(C(F)(F)F)c3ccccc32)c2ccccc21
inactive: [1] 0.5% | [2] 3.4% | [3] 3.3% | [4] -22.9% | [5] -1.1% | [6] -5.1%

CCC(=O)Nc1cc(Cl)ccc1C
inactive: [1] 46.6% | [2] 31.4% | [3] 26.3% | [4] 23.4% | [5] 9.25% | [6] 26.3%

c1ccc(N2CCN(c3ccccn3)CC2)nc1
inactive: [1] -2.65% | [2] -13.6% | [3] 2.5% | [4] -21.5% | [5] -13.7% | [6] -5.1%

COC(=O)C1C2CC3c4[nH]c5cc(OC)ccc5c4CCN3CC2CC(OC(=O)CCc2cc(OC)c(OC)c(OC)c2)C1OC (stereo unspecified)
inactive: [1] -3.35% | [2] -0.2% | [3] 4.25% | [4] 13.4% | [5] 14.7% | [6] 9.85%

O=C(O)/C(=C\c1ccccc1[N+](=O)[O-])c1ccc(C(F)(F)F)cc1
inactive: [1] 4% | [2] -15.9% | [3] 1.95% | [4] 7.1% | [5] 10.7% | [6] -18.9%

NCCCOc1ccccc1
inactive: [1] -3.6% | [2] -7.8% | [3] -5.1% | [4] -10.3% | [5] -7.05% | [6] -9.35%

CC(C)N(C(=O)c1cccc([N+](=O)[O-])c1)C(C)C
inactive: [1] 14.6% | [2] 11.2% | [3] 7.5% | [4] -30.9% | [5] -4.1% | [6] 15.8%

O=c1c(SCc2ccc(Br)cc2)c(SCc2ccc(Br)cc2)cnn1-c1ccccc1
inactive: [1] 22.3% | [2] 4.65% | [3] 13.8% | [4] 34% | [5] 13.4% | [6] 14.8%

COc1cc(C2SCCCCCCCCCCSC(c3ccc(O)c(OC)c3)SCCCCCCCCCCS2)ccc1O (stereo unspecified)
inactive: [1] -24.6% | [2] -24.8% | [3] -29.2% | [4] -18.9% | [5] -30.2% | [6] -6.9%

CC(=O)OCC1(C)CCC(C)CO1 (stereo unspecified)
inactive: [1] -21.4% | [2] -4.45% | [3] 7.8% | [4] 15.2% | [5] 1.1% | [6] 7%

CCOC(=O)C(C(=O)OCC)=C(C)C
inactive: [1] -9.9% | [2] -32% | [3] -12.2% | [4] -3.1% | [5] -26.1% | [6] -37.3%

COc1cc2c(c3c1c(=S)c1ccccc1n3C)C=CC(C)(C)O2
active: [3] 86.2% | [5] 82.7% | [6] 78.1%
inactive: [1] 59.5% | [2] 18.9% | [4] 27.1%
